Only some compounds are listed: those with a hit (about 4.8% of all), similar ones and a draw of the others.
SMARCA2 act: SMARCA2 (BRM) function activators, primary screen, cell-based, luminescence, high throughput; MG213 cells, MMTV-luciferase reporter, dexamethasone, overnight; activation, % at 9.1 µM; actives 1% (n = 370,000); AID 652017, 2013; in the data active means activation above about 7.8%;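 further: 0% = vehicle wells and 100% = reference activator wells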
DAX1 inh-1: DAX1 (NR0B1) inhibitors, primary screen, cell-based, HEK293, Gal4-DAX1, luciferase luminescence | inhibition, % at 6.75 µM | actives 0.99% (n = 340,000) | Nuclear receptor subfamily 0 group B member 1 (Homo sapiens), P51843 | HEK293 Gal4-DAX1 luciferase reporter;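 active means inhibition above the mean over all tested compounds plus 3 SD, cut at about 4.2% in these data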;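 further: 0% = DAX1-transfected cells with DMSO and 100% = empty-vector control cells with DMSO; inhibition shows as a rise in luminescence from relieved DAX1 repression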
Target sequence (P51843 207-470 limits assumed): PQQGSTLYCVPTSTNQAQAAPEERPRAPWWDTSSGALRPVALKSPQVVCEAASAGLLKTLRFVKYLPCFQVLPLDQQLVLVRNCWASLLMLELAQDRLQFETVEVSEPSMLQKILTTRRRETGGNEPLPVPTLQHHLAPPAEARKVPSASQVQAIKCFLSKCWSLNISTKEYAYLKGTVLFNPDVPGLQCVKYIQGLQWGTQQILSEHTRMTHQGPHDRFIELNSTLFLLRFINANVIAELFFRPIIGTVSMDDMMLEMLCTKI
ssDAF12 agonist: S. stercoralis DAF-12 nuclear receptor activators, primary screen, cell-based, luminescence, HEK293, GRIP1 co-expression, lit1-tk-luc | HEK293 ssDAF-12/GRIP1 lit1-tk-luc reporter; % of 3 µM dafachronic acid response | activation, % at 6.8 µM | actives 1% (n = 370,000);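 active means activation above the mean over all tested compounds plus 3 SD, cut at about 0.9% in these data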;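 further: 0% = DMSO-only wells and 100% = 3 µM delta7-dafachronic acid wells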
hgDAF12 agonist: H. glycines DAF-12 receptor agonists, primary screen, cell-based, luminescence, HEK293, GAL4 fusion, UAS-luciferase; HEK293 GAL4-hgDAF12 UAS-luciferase reporter, agonist luminescence; normalized to butyrate control; actives 1.8% (n = 370,000); AID 687014, 2013; activation, % at 6.8 µM;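 active means activation above a cutoff set at the mean of all screened compounds plus 3 SD, cut at about 10% in these data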;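 further: 0% = DMSO wells and 100% = sodium butyrate wells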
hcDAF-12 act: H. contortus DAF-12 nuclear receptor activators, primary screen, cell-based, luminescence, HEK293, lit1-tk-luc reporter; activation, % at 6.8 µM; HEK293 hcDAF-12 lit1-tk-luc reporter; 0% DMSO, 100% Δ7-dafachronic acid; actives 1.4% (n = 370,000);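 active means activation above the mean of all tested compounds plus 3 SD, cut at about 5.5% in these data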;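 further: 100% = response to 3 µM Δ7-dafachronic acid high control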
DAX1 inh-2: DAX1 (NR0B1) inhibitors on StAR promoter, primary screen, cell-based, luminescence, SF-1 (NR5A1), full-length DAX-1; inhibition, % at 6.8 µM; HEK293T StAR-luciferase reporter, SF-1/DAX-1 repression relief; actives 1.1% (n = 370,000); AID 652010, 2013;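 active means inhibition above the mean over all tested compounds plus 3 SD, cut at about 3.6% in these data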;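 further: 0% = DAX-1 cells with DMSO and 100% = cells lacking DAX-1 with DMSO; higher inhibition means more luminescence from relief of DAX-1 repression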
Active calls of the source: *; . = no result shown.

SMILES	SMARCA2 act	DAX1 inh-1	ssDAF12 agonist	hgDAF12 agonist	hcDAF-12 act	DAX1 inh-2
Cn1c(C2CC(=O)N(Cc3ccccc3)C2)nc2ccccc21 (centres undefined)	6	2	1.1*	1	-2	0
Cc1ccc(Cn2c(=O)n(C)c(=O)c3sccc32)cc1	-2	-2	-2	-1	-1	0
CC(NC(=O)COC(=O)Cc1ccccc1[N+](=O)[O-])c1ccccc1 (centres undefined)	1	0	-1	2	0	0
CCOC(=O)/C(C#N)=C/c1cn(CCC(=O)O)nc1-c1ccc(OC)cc1	-4	6.6*	-1	0	-1	0
Cc1nc2ccccc2cc1C(=O)N/N=C/c1ccco1	0	0	-1	0	2	0
O=C(NCc1ccncc1)c1cncc(Br)c1	0	4.4*	-2	-2	1	-1
COc1ccccc1CC(=O)O/N=C(\N)c1ccccn1	-1	1	0	5	1	1
Cc1cc(-c2n[nH]c(=S)n2-c2ccccc2)nn1C	7.9*	0	-1	-2	-1	0
Cc1c(C(=O)NCc2cccnc2)oc2ccc(S(=O)(=O)N3CCCCC3)cc12	-2	-2	-2	-3	-3	-1
N#CCOc1nc(N2CCOCC2)nc(N2CCOCC2)n1	-1	6.0*	-1	2	-2	0
O=Cc1cnc(N2CCCCC2)s1	4	7.1*	0	1	-1	1
Cc1c(C#N)c2ccccc2n1CC(=O)NCC1CCCO1 (centres undefined)	4	0	0	1	2	-1
CC1=CC(=O)c2ccccc2C1=O	-1	0	1	1	3	0
O=C(NC(=S)Nc1nc2ccc(F)cc2s1)c1ccco1	3	2	2.6*	5	5.8*	2
C(=N\N1CCN(c2ccccn2)CC1)/c1ccccn1	-1	2	1.1*	6	3	2
Cc1cccnc1NC(=S)Nc1ccc(Br)cc1Cl	4	6.7*	0	12*	3	4
O=C(NCCc1c[nH]c2ccccc12)c1cc(S(=O)(=O)N2CCCCC2)ccc1N1CCOCC1	0	-1	1.9*	1	2	0
O=C1C=CC(=Nc2ccc3c(c2)Cc2cc(F)ccc2-3)O1	1	0	1	13*	4	3
CCC1Oc2ccccc2N(CC(=O)NCc2cccs2)C1=O (centres undefined)	-2	0	-1	4	2	0
CCOCc1c(C(=O)N2CCN(CC(=O)Nc3ccc(F)cc3)CC2)oc2ccccc12	2	-1	1.2*	1	4	0
COc1ccccc1CNC(=O)COC(=O)c1cccnc1SCC(=O)NCc1ccccc1OC	2	0	-1	-1	0	0
COC(=O)C[C@@H]1OC[C@H](C)N1S(=O)(=O)c1ccc(C)cc1	-6	.	-1	-4	0	3
CC(=O)N1CCCc2cc(S(=O)(=O)N3CCc4ccccc4C3)ccc21	-1	-1	-1	-1	-1	-1
CCOC(=O)c1cccc(NC(=O)c2cc3ccccc3o2)c1	5	-3	-1	11*	1	2
CCOc1ccccc1/C=N/Nc1ccc(Cl)nn1	-3	1	1.0*	-1	0	0
SMILES	SMARCA2 act	DAX1 inh-1	ssDAF12 agonist	hgDAF12 agonist	hcDAF-12 act	DAX1 inh-2
CCn1c(C(C)NC(C)=O)nc2ccccc21 (centres undefined)	1	0	0	12*	4	3
Cc1ccc2oc(C(=O)N(CCO)Cc3ccccc3)c(C)c2c1	-3	0	-1	1	-2	0
O=C(NCCc1ccccc1)c1cc2ncc(Br)cn2n1	8.1*	1	-1	7	2	2
C=Cn1cc[n+](CC(=O)C(C)(C)C)c1	-4	-2	-1	0	1	0
O=C(CSc1nc2ncccc2[nH]1)NCc1ccccc1	0	4.7*	-1	0	-2	-1
CC(C)(O)C(=O)N=Nc1c(O)[nH]c2ccccc12	3	1	0	10*	5	2
CCn1c(SCC(=O)O)nnc1-c1cccnc1	-1	0	-1	-1	0	0
COc1cc(/C=N/Nc2cccc3cccnc23)cc(OC)c1O	0	-1	-1	13*	0	0
COc1ccc(NC(=O)COCC(=O)Nc2ccc(C)cc2)cc1	-3	5.6*	-1	-1	0	0
O=C(NN1CCOCC1)c1ccco1	-5	0	-1	1	-2	0
COc1ccc(O)c(CNn2c(-c3ccc(Br)cc3)nc3ccccc3c2=O)c1	0	1	-1	-2	3	-1
O=C(Nc1cccnc1)c1cc(-c2ccc(Cl)cc2Cl)on1	4	6.7*	0	5	2	1
O=C(CCc1nnc(C2CCCCC2)o1)NCc1ccc(F)c(F)c1	-3	5.6*	-1	-1	0	0
CN(C)c1ccc(NC(=O)COC(=O)c2cc(Cl)ccc2[N+](=O)[O-])cc1	-1	0	-1	1	3	0
CN1C(=O)N(C)C2(C)CC1(C)N(C)C(=O)N2C	1	1	-1	-1	0	0

Compound activity (PubChem)
